Source: PubChem BioAssay (EPA / NIEHS)
“And” between values parts separate entries of the source, which are not always exact repeats. Identical values can stand only once. Results filed as inconclusive are left out. The source made the active and inactive calls. How the source made its calls: active means hit-call score of the fitted dose curve at least 0.9, where 1 is the maximum; inconclusive means response in the unintended direction; inactive means score below 0.9.

What follows are molecules tested on Cytochrome P450 2B6 (Homo sapiens) (UniProt P20813) (assay: CLD_CYP2B6_48hr: CellzDirect (CLD) Gene Expression Assay for xenobiotic metabolism (CYP2B6) at 48 hours (AID 2283699);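 further: actives raise transcript level above DMSO so potency reflects induction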).
Experimental: CLD_48hr is a cell-based, multiplexed-readout assay that uses hepatocyte, a human liver primary cell, with measurements taken at 48 hours after chemical dosing in a 96-well plate.CLD_CYP2B6_48hr is one of 16 assay component(s) measured or calculated from the CLD_48hr assay. It is designed to make measurements of mRNA induction, a form of inducible reporter, as detected with chemiluminescence signals by Quantitative Nuclease Protection Assay (qNPA) technology.Data from the assay component CLD_CYP2B6_48hr was analyzed at the endpoint, CLD_CYP2B6_48hr, in the positive analysis fitting direction relative to DMSO as the negative control and baseline of activity. Using a type of inducible reporter, gain-of-signal activity can be used to understand changes in the reporter gene as they relate to the gene CYP2B6. Furthermore, this assay endpoint can be referred to as a primary readout. To generalize the intended target to other relatable targets, this assay endpoint is annotated to the cyp intended target family, where subfamily is xenobiotic metabolism.
Human hepatocyte cultures were treated daily for two consecutive days with fresh dosing solutions containing appropriate concentrations of the 320 ToxCast chemicals (chemical identities were blinded to CellzDirect and other ToxCast collaborators), vehicle control (0.2% DMSO), and positive control inducers as summarized in Table 1. Due to the large number of treatment groups and chemicals examined, the ToxCast chemicals were divided into two groups (spanning two independent cultures of hepatocytes from separate donor preparations (Hu778: ToxCast plates 1 and 2; Hu776: ToxCast plates 3 and 4). Each preparation of human hepatocyte cultures was treated with respective vehicle control, medium only control, set of six positive controls/reference chemicals for the five hepatic receptor pathways, and a subset of eight of the ToxCast chemicals (indoxacarb, pyrithiobac-sodium, norflurazon, cyhalofop-butyl, methomyl, thiram, acetochlor, and propiconazole). These replicate data, coupled with internal replicates designed within the blinded ToxCast chemical library, provided additional data to evaluate interindividual differences between hepatocyte preparations and their potential impact on chemical profiles.Cell morphology and integrity were evaluated using phase-contrast microscopy as an indicator of hepatocyte cell health (Tyson & Green, 1987). Cultures for each treatment group (i.e., media, vehicle [0.2% DMSO], positive control inducers [multiple concentrations], and the ToxCast chemicals [multiple concentrations]) were observed and cell morphology was assessed relative to vehicle control cultures at each harvest time point (0, 6, 24, or 48 h). […] Images were evaluated at the conclusion of the study to assess changes in cell integrity and account for the effects of chemical exposure on uncharacteristic changes in concentration-dependent gene expression profiles. The results from these determinations of apparent cytotoxicity were annotated (yes/no) alongside the corresponding qNPA data for reference.At the conclusion of each treatment period, hepatocyte cultures (96-well) were washed with 1 volume of HBSS, lysed by addition of 25 ul ArrayPlate lysis buffer (HTG, Tucson, AZ), and 70 ul/well of Denaturation Oil, denatured by incubation at 95C for 10 min, and frozen at approximately -70C until analysis by nuclease protection assay (qNPA) (Roberts et al., 2007). For qNPA analysis, cell lysates were thawed at 50C for approximately 30 min, qNPA probes were added, and samples were incubated at 95C for 10 min to begin the detection process by denaturing the target RNA, dissociating the duplexes and secondary structure hybridization. At the conclusion of the hybridization period, S1 nuclease reagent was added to each sample to digest all nonprotected nucleotides at 50C for 60-90 min. […]
C=CCOC(Cn1ccnc1)c1ccc(Cl)cc1Cl (stereo not drawn) was tested, and the AC50 was 0.163 µM (active).
For CCCCCOC(=O)COc1cc(N2C(=O)C3=C(CCCC3)C2=O)c(F)cc1Cl, the outcome was “inactive”.
In the case of COC(=O)c1ccccc1S(=O)(=O)NC(=O)Nc1nc(OC(F)F)cc(OC(F)F)n1, the outcome is reported as “inactive”.
CCSC(=O)N(CC(C)C)CC(C)C was tested, and the outcome was “inactive”.
CC(C)(C)[C@@H](O)[C@@H](Cc1ccc(Cl)cc1)n1cncn1 was tested, and the outcome was “inactive”.
COC(=O)CSc1cc(N=c2sc(=O)n3n2CCCC3)c(F)cc1Cl was tested, and the AC50 was 4.48 µM (active).
CCN(CC)C(=O)c1cccc(C)c1 was tested, and the AC50 was 3.6 µM (active).
In the case of CCCOC(=O)c1ccc(C(=O)OCCC)nc1, the outcome is reported as “inactive”.
CCNc1nc(N)nc(Cl)n1 was tested, and the outcome was “inactive”.
With CC1(C)C(C=C(Cl)Cl)C1C(=O)OCc1cccc(Oc2ccccc2)c1 (stereo not drawn) the AC50 was 3.87 µM (active).
For S=C(S)NCCNC(=S)S.[Mn+2].[S-]C([S-])=NCCN=C([S-])[S-].[Zn+2], the outcome was “inactive”.
CCCCOCCOCCOCc1cc2c(cc1CCC)OCO2 was tested, and the AC50 was 0.83 µM (active).
For C#CCOC(=O)[C@@H](C)Oc1ccc(Oc2ncc(Cl)cc2F)cc1, the outcome was “inactive”.
With COC(=O)c1cccc(C)c1S(=O)(=O)NC(=O)Nc1nc(OCC(F)(F)F)nc(N(C)C)n1 the AC50 was 5.1 µM (active).
For CCCCOC(=O)[C@@H](C)Oc1ccc(Oc2ccc(C(F)(F)F)cn2)cc1, the outcome was “inactive”.
With OB(O)O the outcome was “inactive”.
For CCCCCCC(C)OC(=O)COc1nc(F)c(Cl)c(N)c1Cl (stereo not drawn), the outcome was “inactive”.
In the case of CCCCC(CC)CN1C(=O)C2C3C=CC(C3)C2C1=O (stereo not drawn), the AC50 is reported as 4.6 µM (active).
With CCC(C)OC(=O)N1CCCCC1CCO (stereo not drawn) the outcome was “inactive”.
For CCCN(CCC)c1c([N+](=O)[O-])cc(C(F)(F)F)c(N)c1[N+](=O)[O-], the AC50 was 3.56 µM (active).
c1ccc2[nH]c(-c3cscn3)nc2c1 was tested, and the outcome was “inactive”.
COC(=O)c1c(Cl)nn(C)c1S(=O)(=O)NC(=O)Nc1nc(OC)cc(OC)n1 was tested, and the outcome was “inactive”.
With CCCCOC(=O)C(C)Oc1ccc(Oc2ccc(C(F)(F)F)cn2)cc1 (stereo not drawn) the outcome was “inactive”.
With CCN(Cc1c(F)cccc1Cl)c1c([N+](=O)[O-])cc(C(F)(F)F)cc1[N+](=O)[O-] the AC50 was 0.273 µM (active).
CCC(O)=C1C(=O)CC(C(=O)O)CC1=O (stereo not drawn) was tested, and the AC50 was 0.000247 µM (active).
For CN(C)C(=O)Nc1ccc(Cl)c(Cl)c1, the AC50 was 3.85 µM (active).
CCOC(=O)COc1cc(-n2ncc(C(F)(F)F)c(C)c2=O)c(F)cc1Cl was tested, and the outcome was “inactive”.
CCCN(CCC)C(=O)SCC was tested, and the AC50 was 381 nM (active) and 209 nM (active).
In the case of c1ccc(Nc2ccccc2)cc1, the AC50 is reported as 4.79 µM (active).
In the case of CCCCC(CC)COC(=O)c1ccccc1C(=O)O (stereo not drawn), the AC50 is reported as 20 µM (active).
With CCOC(=O)C(C)Oc1ccc(Oc2nc3ccc(Cl)cc3o2)cc1 (stereo not drawn) the outcome was “inactive”.
For CC(C)(c1ccc(O)cc1)c1ccc(O)cc1, the outcome was “inactive”.
For CCOC(=O)NCCOc1ccc(Oc2ccccc2)cc1, the AC50 was 10.8 µM (active).
